Assay outcomes deposited in PubChem by National Center for Advancing Translational Sciences (NCATS).
In the library only some 6% were active in any assay of this set; here they are far more common.
D1 PAM: Potentiators of Human D1 Dopamine Receptor: qHTS | D(1A) dopamine receptor (Homo sapiens), P21728 | HEK293 TREx D1 cells, calcium flux, dopamine EC20 potentiation | potentiation, % at 10 µM | 0.036% of 360,000 active; in the data active = potentiation above about 30%; also: 0% is about no effect
Target sequence (P21728 whole entry, looked up): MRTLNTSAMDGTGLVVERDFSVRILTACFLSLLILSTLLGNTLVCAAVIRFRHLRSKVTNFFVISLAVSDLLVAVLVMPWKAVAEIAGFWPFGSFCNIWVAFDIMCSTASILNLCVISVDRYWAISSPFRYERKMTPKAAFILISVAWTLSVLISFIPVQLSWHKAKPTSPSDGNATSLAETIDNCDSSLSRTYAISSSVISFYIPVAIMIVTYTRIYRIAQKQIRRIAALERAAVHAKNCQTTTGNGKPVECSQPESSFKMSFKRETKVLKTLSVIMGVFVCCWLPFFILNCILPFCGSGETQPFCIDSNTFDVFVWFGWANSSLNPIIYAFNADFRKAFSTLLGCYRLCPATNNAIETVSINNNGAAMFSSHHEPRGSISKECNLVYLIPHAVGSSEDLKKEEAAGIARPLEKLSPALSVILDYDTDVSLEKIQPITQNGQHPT
D3 ag: qHTS of D3 Dopamine Receptor Agonist: qHTS; D3R DiscoveRx beta-arrestin cells, luminescence, 90 min; max activation, %; 0.58% of 410,000 active; AID 652048, 2013; in the data active = max activation above about 30%; also: 0% is about no effect
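Cells at 1500/well, incubated overnight, then treated with pinned compounds (dopamine as control) for 90 min at 37 degrees C. DiscoveRx reagent added for 30 - 60 minutes at room temperature; luminescence read.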
DRD3 antagonist: qHTS of D3 Dopamine Receptor Antagonist: qHTS; 2.5% of 360,000 active; D3R cells, DiscoveRx beta-arrestin luminescence, antagonist mode; active compounds read low; max response, negative = inhibition, %; in the data active = max response below about -50%; inconclusive = no clear call, values can overlap the other calls; also: % is scaled to controls: 0 for no effect and ±100 for the full control effect
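Cells expressing the human receptor were seeded at 1500 cells/well, incubated overnight at 37 degrees C in 5% CO2, then exposed to library compounds with dopamine controls for 90 minutes at 37 degrees C before luminescent detection.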
BCR signal inh: qHTS Assay to Find Inhibitors of Chronic Active B-Cell Receptor Signaling. 0.05% of 340,000 active. ABC-DLBCL IkBa-CBG/CBR reporter, luminescence ratio, 4 h. AID 493014, 2011. Potency, µM (top dose mostly 46.1 µM), without a hit: at the top dose activity change, negative = inhibition, usual class: inhibitors; active = well fitted inhibition curve with a large enough effect in the signal ratio, with a control signal flat, not every such curve was filed as active; inconclusive = small, poorly fitted or top-dose-only effect, or effect the other way, or a change in a side signal; the % refers to the signal ratio;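 also: potency is read from the fitted curve at half-maximal effect; plate controls were basal doxycycline-induced cells for no effect and cells given 10 µM MG132 for full effect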
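Compounds up to 46 uM were incubated four hours with TMD8 cells whose green CBG68 luciferase is fused to IkappaBalpha; red CBR luminescence normalised the signal, and concentration-effect curves were fitted to fusion, red and ratio data.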
D1 agonist: Allosteric Agonists of the Human D1 Dopamine Receptor: qHTS; AID 504660, 2011; activation, % at 2 µM; HEK293 T-REx D1 cells, calcium flux, agonist mode; D(1A) dopamine receptor (Homo sapiens), P21728; 1% of 360,000 active; in the data active = activation above about 30%; also: 0% is about no effect
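Tetracycline-induced HEK293 TREx D1 cells, force-coupled to calcium signalling, were dye-loaded with a no-wash calcium kit. Compound was pin-added after a 10 s baseline. Fluorescence was read kinetically at 1 cycle/s for 180 s, with calcium rises flagged as agonism.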
D1 antagonist: Antagonist of Human D 1 Dopamine Receptor: qHTS; D(1A) dopamine receptor (Homo sapiens), P21728; HEK293 TREx D1 cells, calcium flux, dopamine EC80; active compounds read low; activity change, negative = inhibition, % at 10 µM; 3.2% of 360,000 active; AID 504652, 2011; in the data active = activity change below about -30%; also: % is scaled to controls: 0 for no effect and ±100 for the full control effect
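Inducible Hek293 Trex D1 cells (tetracycline, overnight, 30 C). Calcium dye 30–90 min RT. Antagonist mode: EC80 dopamine added after 180 s compound read.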
Active calls of the source: *.

Screening Cc1cc2c(s1)c1cnn(Cc3ccc(-n4cncn4)cc3)c(=O)c1n2C returned D1 PAM -3.4, D1 agonist 0.7 and D1 antagonist 4.8.
Cc1cc(OCC(=O)Nc2nc3c(s2)CCCC3)cc(C)c1Cl was read as D1 PAM 0.9, D3 ag 11.8, D1 agonist 0.8 and D1 antagonist -1.6.
Screening Cc1cc(F)ccc1NC(=O)C1CCN(C(=O)c2cnn(-c3ccccc3)c2-n2cccc2)CC1 returned D1 PAM 2.5, D3 ag 3.9, D1 agonist -1.6 and D1 antagonist -27.6.
COc1ccc(CNC(=O)C2=CC(c3ccc(OC)cc3)=NS(=O)(=O)N2C)cc1 was read as D1 PAM -5.8, D3 ag -17.4, DRD3 antagonist -8.3, BCR signal inh -3.8%, D1 agonist 0.2 and D1 antagonist -27.7.
For COc1ccc(C(CNC(=O)C(C)(C)Oc2ccc(Cl)cc2)N2CCCC2)cc1 (stereo unspecified) the results were D1 PAM -9.8, D3 ag -4.3, DRD3 antagonist -114.3*, BCR signal inh -1.5%, D1 agonist 15.6 and D1 antagonist -21.6.
CC(C)C(NC(=O)c1ccccc1F)C(=O)OCC(=O)c1ccc(F)cc1 (stereo unspecified) was read as D1 PAM -13.2, D3 ag 7.8, DRD3 antagonist 4.3, BCR signal inh inconclusive, D1 agonist 5.4 and D1 antagonist -31.8*.
`Cc1ccc(-c2nnn(CC(=O)N(CC(=O)NCCC(C)C)c3ccc(F)cc3)n2)cc1` gave D1 PAM 0.8, D3 ag 1.8, D1 agonist 4.7 and D1 antagonist 3.4.
Screening Cc1cc(C)cc(-n2c(C)cc(/C=C3\C(=N)N4N=C(CC(C)C)SC4=NC3=O)c2C)c1 returned D1 PAM -13.7, D3 ag 3.8, DRD3 antagonist -2.1, BCR signal inh -1.4%, D1 agonist 0.2 and D1 antagonist -8.0.
For Oc1cc2c(cc1O)[C@@H](c1ccccc1)CNCC2 the results were D1 PAM -6.0, D3 ag 5.0, DRD3 antagonist 17.5, BCR signal inh -1.8%, D1 agonist 5.2 and D1 antagonist -90.7*.
`O=C(CC1C(=O)N(c2ccc(F)cc2)C(=O)N1Cc1ccc2c(c1)OCO2)Nc1ccc(F)cc1` (stereo unspecified) gave D1 PAM -1.9, D3 ag 2.9, D1 agonist -1.5 and D1 antagonist -0.7.
Screening Cc1cc(C)c(NC(=O)Cn2c([N+](=O)[O-])cnc2C)c(C)c1 returned D1 PAM -6.7, D3 ag -2.2, DRD3 antagonist -11.2, BCR signal inh -1.0%, D1 agonist 3.1 and D1 antagonist -45.5*.
COc1cc(/C=C2\SC(=O)N(CC(=O)Nc3ccccc3F)C2=O)cc(Cl)c1O was read as D1 PAM -4.8, D3 ag 58.5*, DRD3 antagonist 153.9, BCR signal inh inconclusive, D1 agonist 130.5* and D1 antagonist 18.8.
For O=C(CCc1ccccc1)NC(=S)Nc1ccccc1[N+](=O)[O-] the results were D1 PAM -0.7, D3 ag -1.0, DRD3 antagonist inconclusive, BCR signal inh -1.5%, D1 agonist -0.5 and D1 antagonist -34.0*.
Screening OC(CN1CCN(c2ccccc2F)CC1)c1ccc(F)cc1 (stereo unspecified) returned D1 PAM -11.8, D3 ag 36.4*, DRD3 antagonist -8.4, BCR signal inh inconclusive, D1 agonist 11.8 and D1 antagonist -17.0.
Screening O=S(=O)(c1ccc(Oc2ccc(Br)cc2)cc1)N1CCOCC1 returned D1 PAM -6.0, D3 ag -14.5, DRD3 antagonist 0.0, BCR signal inh 5.7%, D1 agonist 14.7 and D1 antagonist -32.5*.
Screening COc1ccc(OC)c(-n2c(SCC(=O)Nc3cc(C)on3)nnc2-c2c[nH]c3ccccc23)c1 returned D3 ag -5.5, DRD3 antagonist -51.3*, BCR signal inh inconclusive, D1 agonist 2.6 and D1 antagonist -14.3.
Screening Cc1nc(-c2ccc(S(=O)(=O)N3CCCN(CCc4ccccc4)CC3)s2)cs1 returned D1 PAM -3.8, D3 ag -12.1, DRD3 antagonist -21.8, BCR signal inh -0.7%, D1 agonist 31.1* and D1 antagonist -21.8.
Screening Nc1nc(COC(=O)c2ccc3c(c2)OCCO3)nc(Nc2ccccc2)n1 returned D1 PAM -5.7, D3 ag -6.2, DRD3 antagonist 0.0, BCR signal inh -6.9%, D1 agonist 32.6* and D1 antagonist -30.5*.
`Cc1ccc(C)c(NC(=S)NNC(=O)c2ccco2)c1` gave D1 PAM -8.0, D3 ag 0.0, DRD3 antagonist 9.3, BCR signal inh 2.1%, D1 agonist 2.5 and D1 antagonist -35.3*.
`Cc1cc(/C=C2\SC(=O)NC2=O)c(C)n1-c1ccc(N(C)C)cc1` gave D1 PAM -9.9, D3 ag 3.2, DRD3 antagonist -5.5, BCR signal inh inconclusive, D1 agonist -3.2 and D1 antagonist -51.9*.
`COc1ccc(-c2nc3sc(CCNC(=O)Cc4ccc(F)cc4)c(C)n3n2)cc1` gave D1 PAM 3.0, D3 ag 15.5, BCR signal inh 3.3% and D1 agonist -4.8.
`CCOc1ccc(C(=O)C(CCC(CN(C)C)C(=O)c2ccc(OCC)cc2)CN(C)C)cc1` (stereo unspecified) gave D1 PAM -10.2, D3 ag -13.0, DRD3 antagonist -84.9*, BCR signal inh inconclusive, D1 agonist 35.5* and D1 antagonist 12.6.
`O=C(Nc1ccc(OC(F)F)cc1)c1ncc(Cl)c(Cl)c1Cl` gave D1 PAM -7.7, D3 ag -0.3, DRD3 antagonist 12.4, BCR signal inh -0.6%, D1 agonist 3.4 and D1 antagonist -0.4.
Screening CCN(CC(=O)Nc1c(F)cccc1F)C(=O)c1ccc(OC)c(S(=O)(=O)NC2CCCC2)c1 returned D3 ag 3.2 and DRD3 antagonist 3.9.
For Cc1cccc(CNC(=O)c2cnc3c(-c4cccc(C)c4)c(C)nn3c2C)c1 the results were D1 PAM -6.0, D3 ag 0.0, D1 agonist 0.2 and D1 antagonist -33.2*.
